Compound activity from PubChem BioAssay.
USP1 inh – inhibitors of human USP1/UAF1 deubiquitinase. O94782. recombinant USP1/UAF1, Ub-Rhodamine cleavage fluorescence. Potency, µM (series often up to 57.1 µM), for the others: top-dose activity change, negative = inhibition, actives largely listed as inhibitors. 390,000 tested, 0.23% active. AID 743255; also: potency is read from the fitted curve at half-maximal effect; nearly all actives have a fitted effect of over 60% in size
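High-throughput fluorogenic screen: 1nM USP1/UAF1 complex, Ub-Rho substrate 150nM final, 50mM HEPES pH 7.8 with 0.5mM EDTA, 0.1 mg/ml BSA, 1mM TCEP and 0.01% Tween-20.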
rTrxR1 inhibitor – rat TrxR1 inhibition | recombinant rTrxR1, NADPH fluorescence consumption, selenite substrate | Potency, µM (top dose mostly 114 µM), for inactives: at the highest dose activity change, negative = inhibition, hits mostly inhibitors | 390,000 tested, 1% active | AID 588453; also: potency is read from the fitted curve at half-maximal effect; nearly all actives have a fitted effect of over 65% in size
Target sequence (O89049 whole entry, looked up): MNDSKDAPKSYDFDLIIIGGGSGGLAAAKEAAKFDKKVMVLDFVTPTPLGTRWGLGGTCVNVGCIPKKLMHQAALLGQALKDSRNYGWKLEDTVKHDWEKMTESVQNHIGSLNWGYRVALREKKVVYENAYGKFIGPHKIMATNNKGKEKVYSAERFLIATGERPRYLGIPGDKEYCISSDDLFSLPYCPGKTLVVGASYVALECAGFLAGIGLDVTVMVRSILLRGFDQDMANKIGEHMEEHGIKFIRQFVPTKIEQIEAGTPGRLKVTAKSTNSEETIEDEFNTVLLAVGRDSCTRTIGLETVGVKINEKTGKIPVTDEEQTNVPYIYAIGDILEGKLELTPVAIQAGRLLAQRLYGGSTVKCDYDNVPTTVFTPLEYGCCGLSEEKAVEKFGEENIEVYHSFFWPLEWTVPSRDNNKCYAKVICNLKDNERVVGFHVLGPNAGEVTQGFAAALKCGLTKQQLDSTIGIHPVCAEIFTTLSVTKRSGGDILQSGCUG
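Rat TrxR1 (90 nM in the dispensed reagent) was pre-reduced with 400 uM NADPH for 5 min at room temperature, then incubated with compound for 15 min. After 400 uM selenite was added, NADPH fluorescence (Ex 340/Em 450 nm) was followed for 8 min.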
GALK inhibitor – galactokinase (human) inhibition | 270,000 tested, 0.007% active | AID 1868 | P51570 | Purified GALK, Kinase-Glo residual ATP luminescence | Potency, µM (series often up to 57.5 µM), for inactives: at the top dose activity change, negative = inhibition, actives largely listed as inhibitors; also: potency is read from the fitted curve at half-maximal effect
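Human GALK (5 nM) with 35 uM ATP and 100 uM galactose in 20 mM HEPES pH 8.0, 5 mM MgCl2, 60 mM NaCl, 1 mM DTT, 0.01% BSA. After 1 h at room temperature, leftover ATP was read by Kinase-Glo Plus luminescence.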
TrxR1 substrate – rat thioredoxin reductase 1 substrate activity. Potency, µM (highest dose often 114 µM), inactives show at the highest dose activity change, negative = substrate turnover. 390,000 tested, 0.01% active. purified TrxR1 substrate turnover, NADPH consumption readout; also: potency is read from the fitted curve at half-maximal effect; nearly all actives have a fitted effect of over 50% in size
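Rat TrxR1, dispensed at 90 nM, was prereduced with 400 uM NADPH (final) for 5 min at ~22 deg C, then incubated with compound 15 min before 400 uM selenite. A first-read NADPH fluorescence drop versus no-compound background flagged substrates.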
Coupling enz – counter-screen for Giardia aldolase inhibitors: coupling enzyme system | 290,000 tested, 0.67% active | coupling enzyme system counterscreen, AmpLite Red fluorescence | activity change, negative = inhibition, % at 58.2 µM, hits read low; in the data active = activity change below about -30%
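Activity here indicates interference with the coupling reaction, not aldolase inhibition. Compounds at 57.5 uM final met coupling enzymes for 10 min at RT; substrate and AmpLite Red detection followed, with a 525/598 nm fluorescence read after 20 min.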
Numbers without * were called inactive; i = inactive; u = inconclusive; x = not tested or not shown; [ ] = dose if it differs, or a comment. Only some compounds are listed: those with a hit (about 1.5% of all), similar ones and a draw of the others. Unless noted, calls follow the shape of the dose curve; as a rule, active = well fitted curve in the direction sought with a large enough effect; inconclusive = small, poorly fitted or top-dose-only effect, or another doubt; inactive = no such curve, though single readings can be large; an effect the other way counts as inactive or inconclusive. % is scaled to controls: 0 for no effect and ±100 for the full control effect.

SMILES | USP1 inh | rTrxR1 inhibitor | GALK inhibitor | TrxR1 substrate | Coupling enz
O=C1c2cccc3c(O)ccc(c23)C(=O)N1c1ccc(Cl)cc1 | 28.2µM* | u | -4.2% | -22.8% | -13.7
O=S(=O)(CS(=O)(=O)c1ccccc1)c1ccccc1 | -25.3% | 11.2µM* | x | -9.8% | x
O=C(COC(=O)c1ccc([N+](=O)[O-])o1)Nc1ccc2c(c1)OCO2 | u | 17.8µM* | x | 5.3%[57.1 µM] | x
CCOC(=O)c1[nH]c(C)c(/C(O)=C2\C(=O)C(=O)N(CCCN3CCOCC3)C2c2cccnc2)c1C (stereo not given) | -5.3% | 44.7µM* | -0.4% | -14.4% | -1.9
CCn1nc(-c2ccc(C)cc2)nc2c(=O)n(C)c(=O)nc1-2 | x | u | x | 50.1µM* | x
C[C@@H]1/C=C\CC(=O)OC[C@H](C)C(=O)N[C@@H](Cc2ccccc2)C(=O)OC1 | x | x | x | x | -1.5
CCCN1CNc2c(c(=O)[nH]c(=S)n2CCc2ccc(Cl)cc2Cl)C1 | x | 2.1% | x | -2.7% | x
O=C(Nc1ccc(S(=O)(=O)N2CCOCC2)cc1)c1ccc2c(c1)OCO2 | -3.9% | -9.0% | -2.7% | -5.9% | 0.3
Cc1ccccc1NC(=O)C1CCN(S(=O)(=O)c2c(C)noc2/C=C/c2ccco2)CC1 | -0.3% | -21.8% | x | -10.6% | x
Cc1ccc(C2=CC(c3ccccc3)n3ncnc3N2)cc1 (stereo not given) | -10.3% | -12.2% | x | 56.7% | x
COc1ccc(N=Cc2[nH]c3ccccc3c2O)cc1 | u | -12.7% | -1.7% | -3.6% | -38.0*
COc1ccc(N2C(=O)C(Cl)=C(Oc3cccc(OC)c3)C2=O)cc1 | -12.9% | 0.447µM* | 2.3% | -14.3%[57.1 µM] | 1.3
O=C(C1=C(O)C(=O)N(CCN2CCOCC2)C1c1ccc(Br)cc1)c1cc2ccccc2o1 (stereo not given) | -13.6% | 10.0% | 2.4% | -7.1% | x
Cc1nn(C)c(C(=O)Sc2cccc(Cl)c2)c1[N+](=O)[O-] | -24.5% | 2µM* | 0.0% | -8.7% | 0.0
CCN(CC)/[N+]([O-])=N/OCOC(=O)c1ccccc1OC(C)=O | x | 14.0% | x | 2.6% | x
CC(=O)N1CN(CCCn2ccnc2)Cc2c1sc1c2CCCC1 | -16.8% | 8.7%[57.1 µM] | -0.8% | 5.7%[57.1 µM] | 1.0
O=C1C(=O)c2ccccc2C(O)=C1CC=C(Cl)Cl | -25.6% | -23.2% | x | -11.6% | x
O=C(/C=C/c1ccccc1)CCN1CCOCC1 | -17.3% | 0.562µM* | x | 1.3% | x
CCOC(=O)COn1c(=O)c(-c2ccco2)[n+]([O-])c2ccccc21 | -19.3% | 8.91µM* | -1.4% | 8.1% | -22.1
CCCCS(=O)(=O)N1CCc2nc(-c3ccc(OC)cc3C)c3c(c2C1)CO[C@@H](c1ccccc1)C3 | x | x | x | x | 3.2
CCOc1cc(C(=O)N2CCn3c4c(c5cc(C)ccc53)CCCC42)cc(OCC)c1OCC (stereo not given) | u | 18.3%[11.4 µM] | x | 13.2%[11.4 µM] | x
COc1coc(C(O)C[N+](=O)[O-])cc1=O (stereo not given) | -11.9% | 50.1µM* | x | 4.5% | 1.8
N#CN=c1snc(-c2ccccc2Cl)n1-c1ccccc1Cl | x | -8.6% | x | -3.1% | x
CCCCOc1c(Br)cc(/C=C2\N=C(C)OC2=O)cc1OCC | -26.7% | 39.8µM* | -7.4% | 0.8% | 17.5
N#CCc1ccc(NC(=O)/C=C/c2ccc([N+](=O)[O-])o2)cc1 | -21.3% | 15.8µM* | 8.5% | -9.5% | -5.6
SMILES | USP1 inh | rTrxR1 inhibitor | GALK inhibitor | TrxR1 substrate | Coupling enz
O=C1CCC(=O)N1c1nc2n(n1)C(c1ccccc1)C=C(c1ccc(Br)cc1)N2 (stereo not given) | -7.2% | 70.8µM* | 2.3% | -0.1% | -2.0
Cc1occc1C(=O)NCCCCNC(=O)c1ccoc1C | -7.7% | u | -0.8% | -3.6% | 6.4
COc1ccc(C2Nc3ccc(NC(C)=O)cc3C(=O)N2Cc2cccc(Cl)c2)cc1COc1ccc(NC(C)=O)cc1 (stereo not given) | x | 4.4% | x | 11.9% | x
Cc1cc(C)n(/N=C\c2c(O)ccc3ccccc23)c(=O)c1C(N)=O | -12.4% | -3.1% | 1.5% | -10.5% | -32.4*
CCCCn1c(SCC(=O)NC(C)CC)nc2ccc(N3CCOCC3)cc2c1=O (stereo not given) | -16.8% | -10.9% | -0.3% | -2.1% | -36.0*
O=C(CS(=O)(=O)c1ccccc1)c1cc2ccccc2oc1=O | -22.1% | 15.8µM* | -13.5% | -8.5% | -4.3
C[C@@H](Nc1nc(Cl)nc2nc[nH]c12)c1ccccc1 | x | 3.3% | x | -5.3% | x
C1=C(c2ccccc2)Nc2ncnn2C1c1ccccc1 (stereo not given) | -21.2% | 31.6µM* | x | 21.4% | x
O=C1C(NS(=O)(=O)c2ccc(Br)cc2)=C(N2CCCCC2)C(=O)c2ccccc21 | u | 3.5% | -1.5% | -4.1% | -26.4
COc1ccc(N(C(=O)CCl)C(C(=O)NCCc2ccccc2)c2cccs2)cc1Cl (stereo not given) | -17.6% | 14.1µM* | -1.9% | -7.8% | 0.7
COc1ccccc1/C=C/C(=O)OCC(=O)NCc1ccco1 | -7.0% | u | -0.9% | 7.3% | 4.5
Nc1c(C(=O)NCc2ccco2)c2nc3ccccc3nc2n1CCc1ccc(F)cc1 | -8.6% | u | 1.7% | 76.7% | -34.0*
O=C(Nc1cccc(NC(=O)c2ccc(Br)o2)n1)c1ccc(Br)o1 | -12.8% | 31.6µM* | 1.2% | 7.9% | 2.1
CN(C)c1ccc(/C=C/c2cc3ccccc3c[n+]2C)cc1 | x | -24.5% | x | -14.8% | x
Cc1ccc(NC(=O)COC(=O)/C=C/c2ccc(Br)o2)cc1S(=O)(=O)N(C)C | -11.4% | 50.1µM* | -1.1% | -1.5% | -0.2
CCOC(=O)N1CC=C2C(C#N)=C(N)C(C#N)(C#N)[C@H](c3ccccc3OCC)[C@H]2C1 | -24.4% | 50.1µM* | -4.2% | 5.2% | 2.3
N#Cc1c(NC(=O)c2ccc(Br)o2)n(-c2ccccc2)c2nc3ccccc3nc12 | 6.31µM* | u | u | 21.9% | -31.1*
Cc1ccc2nccnc2c1 | x | u | x | -11.4% | x
CCC(c1nnnn1C(C)(C)CC)N(CCCN1CCOCC1)Cc1cc2cccc(C)c2[nH]c1=O (stereo not given) | -20.7% | 35.5µM* | -0.3% | 14.9% | -22.1
COc1cccc(Cn2cnc3c(cnn3C(C)(C)C)c2=O)c1 | x | 18.1% | x | 0.8% | x
Cn1c(=O)c([N+](=O)[O-])c(Cl)c2ccccc21 | -9.9% | 2.24µM* | 0.6% | 7.9%[57.1 µM] | 1.2
CCCc1cc(=O)oc2c(CN3CCN(C)CC3)c(O)ccc12 | -30.1% | 79.4µM* | 4.0% | 869.2% | -1.0
COc1cccc(C2C3CN(C)CC=C3C(C#N)=C(N)C2(C#N)C#N)c1OC (stereo not given) | u | u | 2.7% | 17.4% | -7.9
